# Experimental data taken from publication PMC7862700, “An all-to-all approach to the identification of sequence-specific readers for epigenetic DNA modifications on cytosine”.
# Experiments:
# Test in all cases: DAPPL (digital affinity profiling via proximity ligation, sequencing); 10 mM Tris-HCl pH 7.5, 50 mM NaCl, 1 mM DTT, 4% glycerol, room temperature, 30 min; GST-TFs on glutathione beads, 16-mer random dsDNA library, 0.1% formaldehyde crosslink after washing; high values mean tight binding
# Conditions in all cases: protein: recombinant; tags: N-terminal GST; dsDNA, one strand shown
# FLI1 = molecular target: T1, FLI1 (Homo sapiens, UniProt Q01543 1-452)
# T1 sequence: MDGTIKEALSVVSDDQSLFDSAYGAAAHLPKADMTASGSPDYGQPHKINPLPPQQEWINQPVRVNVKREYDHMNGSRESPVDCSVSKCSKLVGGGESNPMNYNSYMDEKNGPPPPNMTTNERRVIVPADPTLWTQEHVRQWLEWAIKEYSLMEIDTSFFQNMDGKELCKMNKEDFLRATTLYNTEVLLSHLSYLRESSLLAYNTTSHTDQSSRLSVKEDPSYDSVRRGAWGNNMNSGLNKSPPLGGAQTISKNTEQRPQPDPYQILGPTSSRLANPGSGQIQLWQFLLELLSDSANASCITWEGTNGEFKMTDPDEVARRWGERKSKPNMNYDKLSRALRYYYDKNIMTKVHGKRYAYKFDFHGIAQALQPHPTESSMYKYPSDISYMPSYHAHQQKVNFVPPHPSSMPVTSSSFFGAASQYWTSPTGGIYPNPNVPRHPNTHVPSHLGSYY
# Method in brief: (§1)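 Binding signal is each hexamer's read frequency for a factor divided by its frequency in the tag-only sample. The factors were GST-fused human transcription factors from yeast, captured on glutathione beads, DNA-barcoded and pooled with that sample. Pools were incubated with 200 nmole of a random double-stranded 16-mer DNA library in Tris/NaCl/DTT/glycerol buffer at room temperature for 30 min, then washed, crosslinked with 0.1% formaldehyde, proximity-ligated with BsaI/T4 ligase (1 h, 37 °C), PCR-amplified and sequenced on an Illumina NextSeq500.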
# ELK1 = molecular target: T2, ELK1 (Homo sapiens, UniProt P19419 1-428)
# T2 sequence: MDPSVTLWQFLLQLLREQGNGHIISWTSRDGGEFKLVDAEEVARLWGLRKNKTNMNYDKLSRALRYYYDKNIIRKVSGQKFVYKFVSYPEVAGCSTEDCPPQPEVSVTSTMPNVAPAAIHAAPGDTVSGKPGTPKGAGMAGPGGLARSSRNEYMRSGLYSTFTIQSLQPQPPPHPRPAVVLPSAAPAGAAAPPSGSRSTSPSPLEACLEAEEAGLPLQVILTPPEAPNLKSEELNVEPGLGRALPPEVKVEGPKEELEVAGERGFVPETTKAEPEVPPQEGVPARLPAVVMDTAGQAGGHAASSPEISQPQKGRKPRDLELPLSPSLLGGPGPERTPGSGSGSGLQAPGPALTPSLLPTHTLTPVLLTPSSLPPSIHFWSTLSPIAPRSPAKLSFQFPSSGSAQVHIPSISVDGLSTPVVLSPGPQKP
# Method in brief: as §1
# GABPA = molecular target: T3, GABPA (Homo sapiens, UniProt Q06546 1-454)
# T3 sequence: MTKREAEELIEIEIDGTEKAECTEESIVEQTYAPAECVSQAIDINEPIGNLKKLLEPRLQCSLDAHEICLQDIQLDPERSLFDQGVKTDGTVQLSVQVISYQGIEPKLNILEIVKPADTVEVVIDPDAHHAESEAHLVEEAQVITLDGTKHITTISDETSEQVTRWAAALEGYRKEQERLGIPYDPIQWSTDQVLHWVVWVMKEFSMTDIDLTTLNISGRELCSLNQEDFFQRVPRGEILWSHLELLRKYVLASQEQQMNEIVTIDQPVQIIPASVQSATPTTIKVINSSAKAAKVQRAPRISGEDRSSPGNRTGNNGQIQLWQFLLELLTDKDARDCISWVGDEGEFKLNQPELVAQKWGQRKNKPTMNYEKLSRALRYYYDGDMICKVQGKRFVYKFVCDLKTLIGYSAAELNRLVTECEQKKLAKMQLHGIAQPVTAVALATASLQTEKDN
# Method in brief: as §1
# ERG = molecular target: T4, ERG (Homo sapiens, UniProt P11308 1-479)
# T4 sequence: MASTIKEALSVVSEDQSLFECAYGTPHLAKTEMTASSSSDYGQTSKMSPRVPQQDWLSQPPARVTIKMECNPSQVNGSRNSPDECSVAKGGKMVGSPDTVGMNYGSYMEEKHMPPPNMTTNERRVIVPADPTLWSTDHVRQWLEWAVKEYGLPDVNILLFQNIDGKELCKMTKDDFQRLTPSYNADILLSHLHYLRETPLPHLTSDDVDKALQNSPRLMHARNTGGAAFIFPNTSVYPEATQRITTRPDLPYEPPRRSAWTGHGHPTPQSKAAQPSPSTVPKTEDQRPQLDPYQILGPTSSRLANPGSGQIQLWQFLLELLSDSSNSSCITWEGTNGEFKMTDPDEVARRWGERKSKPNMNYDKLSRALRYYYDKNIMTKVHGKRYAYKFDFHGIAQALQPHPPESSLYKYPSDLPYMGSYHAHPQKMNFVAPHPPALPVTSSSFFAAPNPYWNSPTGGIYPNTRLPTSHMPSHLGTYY
# Method in brief: as §1
# ELF1 = ELF1 (Homo sapiens, UniProt P32519 1-619)
# Method in brief: as §1
# EHF = molecular target: T5, EHF (Homo sapiens, UniProt Q9NZC4 1-300)
# T5 sequence: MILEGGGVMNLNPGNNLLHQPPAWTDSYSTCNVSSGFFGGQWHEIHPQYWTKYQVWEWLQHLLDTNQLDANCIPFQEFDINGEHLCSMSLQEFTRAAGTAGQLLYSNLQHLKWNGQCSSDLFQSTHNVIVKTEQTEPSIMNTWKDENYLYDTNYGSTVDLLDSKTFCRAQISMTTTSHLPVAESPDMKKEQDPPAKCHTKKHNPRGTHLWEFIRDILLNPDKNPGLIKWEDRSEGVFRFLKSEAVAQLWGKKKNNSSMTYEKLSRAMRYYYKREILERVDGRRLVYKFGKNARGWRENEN
# Method in brief: as §1
# SPI1 = SPI1 (Homo sapiens, UniProt P17947 1-270)
# Method in brief: as §1
# SPIB = SPIB (Homo sapiens, UniProt Q01892 1-262)
# Method in brief: as §1
# ELK3 = molecular target: T6, ELK3 (Homo sapiens, UniProt P41970 1-407)
# T6 sequence: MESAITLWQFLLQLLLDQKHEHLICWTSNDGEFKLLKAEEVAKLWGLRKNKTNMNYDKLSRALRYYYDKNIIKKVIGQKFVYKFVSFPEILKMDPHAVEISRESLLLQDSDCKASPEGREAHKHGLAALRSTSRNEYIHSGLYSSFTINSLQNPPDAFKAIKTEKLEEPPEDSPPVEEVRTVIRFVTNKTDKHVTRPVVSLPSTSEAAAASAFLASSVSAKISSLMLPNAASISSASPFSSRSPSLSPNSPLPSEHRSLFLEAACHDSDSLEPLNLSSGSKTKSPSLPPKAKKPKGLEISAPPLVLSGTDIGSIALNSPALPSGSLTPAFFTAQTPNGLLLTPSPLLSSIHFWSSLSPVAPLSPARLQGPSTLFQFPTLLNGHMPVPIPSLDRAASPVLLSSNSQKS
# Method in brief: as §1
# Chain of SPIB (Q01892 whole entry): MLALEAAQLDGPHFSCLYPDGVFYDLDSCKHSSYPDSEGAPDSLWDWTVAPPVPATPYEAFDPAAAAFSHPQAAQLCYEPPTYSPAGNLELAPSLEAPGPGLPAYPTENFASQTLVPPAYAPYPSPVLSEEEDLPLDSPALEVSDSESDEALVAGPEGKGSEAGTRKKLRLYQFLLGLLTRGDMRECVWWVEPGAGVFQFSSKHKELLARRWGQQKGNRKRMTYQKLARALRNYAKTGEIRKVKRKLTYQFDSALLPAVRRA
# Chain of ELF1 (P32519 whole entry): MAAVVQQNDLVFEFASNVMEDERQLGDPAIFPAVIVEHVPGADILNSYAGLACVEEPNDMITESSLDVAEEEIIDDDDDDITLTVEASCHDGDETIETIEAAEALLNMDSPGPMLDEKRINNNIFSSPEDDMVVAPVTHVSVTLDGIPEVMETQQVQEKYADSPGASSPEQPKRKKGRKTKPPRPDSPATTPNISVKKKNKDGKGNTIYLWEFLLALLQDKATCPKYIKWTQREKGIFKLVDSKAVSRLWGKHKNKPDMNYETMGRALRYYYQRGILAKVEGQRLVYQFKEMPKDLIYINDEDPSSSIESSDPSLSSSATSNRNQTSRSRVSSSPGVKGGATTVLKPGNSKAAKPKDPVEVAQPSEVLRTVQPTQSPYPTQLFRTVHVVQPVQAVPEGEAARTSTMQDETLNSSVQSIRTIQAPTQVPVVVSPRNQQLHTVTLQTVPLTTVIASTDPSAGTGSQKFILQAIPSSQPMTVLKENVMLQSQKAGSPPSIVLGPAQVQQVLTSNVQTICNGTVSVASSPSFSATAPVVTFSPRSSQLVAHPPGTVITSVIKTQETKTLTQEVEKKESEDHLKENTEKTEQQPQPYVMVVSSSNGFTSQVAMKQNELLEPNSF
Sequence,binding signal (FLI1),binding signal (ELK1),binding signal (GABPA),binding signal (ERG),binding signal (ELF1),binding signal (EHF),binding signal (SPI1),binding signal (SPIB),binding signal (ELK3)
TTTACA,"1.18 fold enrichment (6-mer frequency, TF over GST control)","1.19 fold enrichment (6-mer frequency, TF over GST control)","1.25 fold enrichment (6-mer frequency, TF over GST control)","1.23 fold enrichment (6-mer frequency, TF over GST control)","1.31 fold enrichment (6-mer frequency, TF over GST control)","1.31 fold enrichment (6-mer frequency, TF over GST control)","1.22 fold enrichment (6-mer frequency, TF over GST control)","1.24 fold enrichment (6-mer frequency, TF over GST control)","1.25 fold enrichment (6-mer frequency, TF over GST control)"
TTCGAC,"1.52 fold enrichment (6-mer frequency, TF over GST control)","1.51 fold enrichment (6-mer frequency, TF over GST control)","1.49 fold enrichment (6-mer frequency, TF over GST control)","1.43 fold enrichment (6-mer frequency, TF over GST control)","1.49 fold enrichment (6-mer frequency, TF over GST control)","1.41 fold enrichment (6-mer frequency, TF over GST control)","1.3 fold enrichment (6-mer frequency, TF over GST control)","1.45 fold enrichment (6-mer frequency, TF over GST control)","1.39 fold enrichment (6-mer frequency, TF over GST control)"
GCCCTA,"1.29 fold enrichment (6-mer frequency, TF over GST control)","1.24 fold enrichment (6-mer frequency, TF over GST control)","1.21 fold enrichment (6-mer frequency, TF over GST control)","1.15 fold enrichment (6-mer frequency, TF over GST control)","1.19 fold enrichment (6-mer frequency, TF over GST control)","1.12 fold enrichment (6-mer frequency, TF over GST control)","1.19 fold enrichment (6-mer frequency, TF over GST control)","1.28 fold enrichment (6-mer frequency, TF over GST control)","1.19 fold enrichment (6-mer frequency, TF over GST control)"
ATTTCG,"1.24 fold enrichment (6-mer frequency, TF over GST control)","1.25 fold enrichment (6-mer frequency, TF over GST control)","1.29 fold enrichment (6-mer frequency, TF over GST control)","1.25 fold enrichment (6-mer frequency, TF over GST control)","1.3 fold enrichment (6-mer frequency, TF over GST control)","1.35 fold enrichment (6-mer frequency, TF over GST control)","1.29 fold enrichment (6-mer frequency, TF over GST control)","1.37 fold enrichment (6-mer frequency, TF over GST control)","1.21 fold enrichment (6-mer frequency, TF over GST control)"
